Experimental data: PubChem BioAssay

Assay: small-molecule microarray binders of probe aEGFR, primary screen, biochemical, biotinylated probe, 635/667 nm fluorescence (AID 1097);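 also: probe is a biotinylated anti-EGFR antibody binding compounds printed on slides; score combines fluorescence near 667 nm and signal to noise of each spot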
Conditions: higher = more signal

| Compound | composite z-score |
| --- | --- |
| CCCCC(=O)N(Cc1ccccc1F)[C@@H]1CC(C(=O)NCCO)=C[C@H](Oc2c(I)cc(CO)cc2OC)[C@H]1O | 0.0209 |
| COc1ccc([Si](C)(C)[C@H]2[C@H](CCO)O[C@@]3(C(=O)N(Cc4cccc(N5C(=O)c6cccc7cccc5c67)c4)c4ccccc43)[C@@H]2C)cc1 | -0.225 |
| CC(C)C(CO)N1C(=O)[C@@H]2[C@H]3C(=O)OCC=C[C@H]3OC23C=CCN(c2ccc4ccccc4c2)C(=O)[C@@H]13 (stereo partly specified) | -0.127 |
| CCOC(=O)C[C@H]1[C@H](OC(=O)c2ccccc2-c2ccccc2)[C@@H](NC(=O)c2ccc(-c3ccccc3)cc2)c2cc(OCCCO)ccc2N1C(=O)c1ccccc1 | 0.104 |
| CN(C)CCCC[C@@H]1NC(=O)[C@@H]2C[C@H](C(=O)NCCCCCCN)[C@H](c3ccc(O)cc3)N2C1=O | 0.678 |
| CN1C(=O)C2C(C1=O)C1C=C(c3ccc(CO)cc3)C2C(C2CC2)N1Cc1sc2ccccc2c1Cl (stereo unspecified) | 0.0651 |
| O=C1C2C=CC(C(O)c3ccc(B(O)O)cc3)N(Nc3ccc([N+](=O)[O-])cc3)C2C(=O)N1c1ccccc1 (stereo unspecified) | 0.105 |
| CCCNC(=O)[C@@]1(C)c2ccccc2C(=O)N(Cc2ccc(OC(F)(F)F)cc2)[C@H]1c1ccc(CO)cc1 | -0.18 |
| [N-]=[N+]=NCc1ccccc1[C@H]1OC(c2ccc(OCCCO)cc2)=N[C@@]1(Cc1ccccc1)C(=O)O | 0.346 |
| CCCC[C@@H]1C[C@H]1[C@@H](NC(=O)c1ccccc1)c1ccc(-c2ccccc2)cc1 | -0.117 |
| C=C(CCCC)/C(=C/C[C@H](OC(C)=O)c1ccc(CO)o1)c1cc(C(=O)OC)ccc1OC | -0.125 |
